Source: PubChem
Rows were chosen to be rich in hits. Some 2.7% of all compounds tested hit in one or more screens of this group.
PREPL inhibitor: inhibits the human prolyl oligopeptidase-like enzyme; Q4J6C6; recombinant PREPL, fluorescence polarization activity-based probe; inhibition, % at 5.96 µM; 320,000 tested, 0.68% active; AID 2751;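 note: 0% = enzyme with DMSO and 100% = wells lacking enzyme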
TMEM16A inh: blocks the mouse calcium-activated chloride channel TMEM16A. Q8BHY3. HEK293 TMEM16A/YFP iodide influx fluorescence, ionomycin. normalized B-score (activity score, 25-100; higher = stronger inhibition) at 10 µM. 310,000 tested, 1.2% active;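 active = ratio plate-corrected score three or more library SD toward inhibition, starting fluorescence score within five deviations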;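 note: score derived from kinetic fluorescence span divided by baseline fluorescence per well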
ANO1 activ: activates or potentiates the mouse TMEM16A chloride channel. Q8BHY3. HEK293 TMEM16A/YFP-H148Q/I152L, iodide quench fluorescence; hits give low values. B-score at 10 µM. 340,000 tested, 0.3% active;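 active = fluorescence-ratio B-score plate-corrected deviation score at least 3 library SD below zero, with starting fluorescence score within 5 deviations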;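 note: channel opened by trigger with iodide after compound preincubation; score built on the fluorescence ratio of max minus min over baseline; more negative score means more quench and so TMEM16A activation or potentiation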
FID counter: fluorescent intercalator displacement, NS3 helicase counter-screen; 290,000 tested, 0.17% active; inhibition, % at 7.9 µM; DNA fluorescent intercalator displacement, fluorescence; in the data active = inhibition above about 37%;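 note: 0% = vehicle and 100% = reference compound; higher means more ethidium bromide displaced from hairpin DNA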
PP5 inh: PP5 (human) phosphatase inhibition; P53041; purified PP5c, OMFP substrate fluorescence; inhibition, % at 6.7 µM; 320,000 tested, 0.18% active;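 active = inhibition above the campaign's mean inhibition across all tested compounds plus 3 SD, cut at about 9.5% in these data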;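 note: 0% = DMSO only and 100% = 100 µM cantharidin control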
Target sequence (P53041 whole entry, looked up): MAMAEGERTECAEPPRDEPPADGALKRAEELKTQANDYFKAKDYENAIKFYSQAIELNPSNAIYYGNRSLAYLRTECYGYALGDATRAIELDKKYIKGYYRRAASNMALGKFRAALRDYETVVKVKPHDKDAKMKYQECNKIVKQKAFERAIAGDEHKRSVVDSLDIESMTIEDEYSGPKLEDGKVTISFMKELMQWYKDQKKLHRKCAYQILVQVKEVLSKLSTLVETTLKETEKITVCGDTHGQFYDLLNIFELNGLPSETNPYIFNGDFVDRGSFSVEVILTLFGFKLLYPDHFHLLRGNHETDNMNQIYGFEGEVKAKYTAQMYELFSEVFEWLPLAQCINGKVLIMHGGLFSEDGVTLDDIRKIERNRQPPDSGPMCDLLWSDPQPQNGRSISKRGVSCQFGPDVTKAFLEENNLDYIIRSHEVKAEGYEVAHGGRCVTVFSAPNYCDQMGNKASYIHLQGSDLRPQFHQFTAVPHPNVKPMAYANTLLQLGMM
PP1 counter: blocks human PP1-alpha phosphatase, a PP5 counter-screen. purified PP1alpha, OMFP fluorescence. P62136. 320,000 tested, 0.9% active. inhibition, % at 6.7 µM;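 active = inhibition above the mean inhibition of all tested compounds plus 3 SD, computed separately for each screening campaign, cut at about 15% in these data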
PREPL confirm: confirmation of human PREPL enzyme inhibitors. shares compounds with PREPL inhibitor. inhibition, % at 5.96 µM. 2,000 tested, 67% active. recombinant PREPL, fluorescence polarization activity probe;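 note: 0% = protein with DMSO and 100% = wells lacking protein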
Starred values were filed as active, the others as inactive; i = inactive; x = no result shown. Cut-off read from the data, not from the text of the source, unless noted: active = inhibition above about 43%; inactive = the rest.

SMILES | PREPL inhibitor | TMEM16A inh | ANO1 activ | FID counter | PP5 inh | PP1 counter | PREPL confirm
CCOc1ncccc1C(=O)OCc1c(F)cccc1Cl | 16 | i | i | -3 | -1 | 2 | x
Cc1ccc2c(c1)c1c3n2CCN(CC(O)CNC(C)C)C3CCC1 (stereo not drawn) | 44* | i | i | 45* | 3 | 2 | 31
Cc1noc(C)c1COc1ccccc1C(=O)NCCc1ccccc1 | x | x | i | x | x | x | x
Cc1ccc(SCC(=O)Nc2ccc(N3CCOCC3)cc2)cc1C | 44* | x | i | x | 4 | 1 | 34
Cc1ccc(-n2c(SCC(=O)N(C)C3CCS(=O)(=O)C3)nc3ccccc3c2=O)c(C)c1 (stereo not drawn) | 53* | x | i | x | x | x | 0
O=C1NC(c2ccccc2)Nc2c1sc(=S)n2-c1ccccc1 (stereo not drawn) | 4 | i | i | -2 | 1 | 0 | x
Cc1c(CN2CCN(CC(C)C)C(CCO)C2)[nH]c2ccc(Cl)cc12 (stereo not drawn) | 46* | i | i | 1 | 1 | -2 | 44*
COC/C=C/C1=CC2=CC(=O)C(C)(OC(=O)c3cnc4ccccc4n3)C(=O)C2=CN1c1ccccc1 (stereo not drawn) | 12 | i | x | x | 2 | 13 | x
CN(C)c1ccc(NC(=O)c2cc3c(=O)n4ccccc4nc3n2C)cc1 | 43* | i | i | 0 | 0 | 8 | 17
CC(=O)Nc1ccc(S(=O)(=O)NC2=C(N3CCN(c4ccc(F)cc4)CC3)C(=O)c3ccccc3C2=O)cc1 | 59* | i | i | 1 | 4 | -1 | 74*
Cc1cc(C)c(S(=O)(=O)c2ccccc2Cl)c(=O)[nH]1 | -1 | i | i | -5 | 1 | 0 | x
CC[C@@H](C)[C@@H]1CN([C@@H](C)CN2CCC[C@H]2CN2C(N)=NC[C@H]2CC(C)C)C(=N)N1CCc1ccc(Cl)c(Cl)c1 | 53* | x | i | x | x | x | 41
COc1cc(/C=C2/NC(=O)NC2=O)ccc1OCC(=O)Nc1ccc(F)cc1 | 87* | i | i | -18 | 3 | 10 | 10
CCC1CCCCN1C(=O)Cn1nc([N+](=O)[O-])c(Cl)c1C (stereo not drawn) | 10 | i | i | 2 | -1 | -6 | x
Cc1ccc(NC(=O)c2cc3ccccc3o2)cc1S(=O)(=O)N(C)C | x | x | i | -2 | x | x | x
CCOC(=O)c1c(C)[nH]c(C(=O)COC(=O)C2(C)CC2(Cl)Cl)c1C (stereo not drawn) | -1 | i | i | -18 | 4 | 3 | x
O=C(NC12CC3CC(CC(C3)C1)C2)OCCNC1CCCCC1 | 4 | i | i | 25 | -1 | -1 | x
C[C@@H]1CN([C@@H](C)CO)C(=O)Cc2cc(NC(=O)Nc3cccc4ccccc34)ccc2O[C@@H]1CN(C)S(C)(=O)=O | 45* | x | i | x | x | x | 43
S=C(NCCCN1CCOCC1)N1CCN(c2nc(-c3ccc(Cl)cc3)cs2)CC1 | 44* | i | i | 11 | 7 | -4 | 43*
Cc1ccc(C(=O)Nc2nc(=O)n(C(=O)C3CC3)s2)cc1 | 0 | i | i | -7 | 0 | -4 | x
COc1ccc(CCNc2nc(-c3sc(N)nc3C)cs2)cc1OC | 43* | i | i | -7 | 3 | -8 | 22
O=[N+]([O-])c1cc(C(F)(F)F)ccc1N1CCC(O)CC1 | -4 | i | i | 2 | 1 | 0 | x
COc1cc(/C=C2\C(=O)N(c3ccc(S(N)(=O)=O)cc3)N=C2C)ccc1OC(=O)c1ccco1 | 54* | i | i | -4 | 9 | 1 | 83*
COc1cccc2sc3cc(NCc4ccc(C)o4)ccc3c(=O)c12 | 17 | x | i | x | x | x | x
COc1ccc(Cc2nc3c([nH]2)c(=O)n(C)c(=O)n3C)cc1OC | x | x | i | x | x | x | x
SMILES | PREPL inhibitor | TMEM16A inh | ANO1 activ | FID counter | PP5 inh | PP1 counter | PREPL confirm
CCCC(=O)Nc1c(-c2ccccc2Cl)c(=O)c2ccccc2n1C | -9 | i | i | -5 | -1 | 1 | x
COc1cc(/C=C2\SC(N3CCC(C)CC3)=NC2=O)ccc1O | 44* | i | i | -30 | 2 | 7 | 12
CCN1CCN(c2cc(C)c3cc(NC(=O)c4ccc(OC)c(OC)c4)ccc3n2)CC1 | 19 | i | i | 3 | 1 | -3 | x
O=C(C1=C[C@@H](c2ccc(C(F)(F)F)cc2)C[C@@H](OCCCCO)O1)N1CCN(Cc2ccc3c(c2)OCO3)CC1 | 70* | i | i | -28 | 6 | 0 | 60*
Cc1c(CCOC(=O)c2cc([N+](=O)[O-])cc([N+](=O)[O-])c2)sc[n+]1CC(=O)c1ccccc1 | 56* | i | i | 14 | -1 | 3 | 50*
Cc1c(CCOC(=O)c2ccccc2)sc[n+]1CC(=O)c1ccc(Br)cc1 | 13 | i | i | 19 | 2 | 12 | x
O=C(CC12CC3CC(CC(Br)(C3)C1)C2)NC1CCCC1 | 2 | i | i | -18 | 2 | -3 | x
CCO[C@H]1OC(C(=O)N2CCN(Cc3ccc4c(c3)OCO4)CC2)=C[C@@H](c2ccc(Br)cc2)[C@@H]1CCCO | 47* | i | i | -21 | 5 | 3 | 44*
CN(Cc1ccco1)c1ncnc2ccc(-c3ccoc3)cc12 | 16 | x | i | x | 0 | -1 | x
CC[C@@H](C)[C@@H]1CN([C@@H](CN2CCC[C@H]2CN2C(N)=NC[C@H]2CC(C)C)C(C)C)C(=N)N1CCc1ccc(Cl)c(Cl)c1 | 47* | x | x | x | x | x | 48*
COc1cc(/C=N\NC(=O)c2ccc(-c3ccccc3)cc2)cc(Br)c1O | 43* | i | i | -18 | 4 | -1 | 41
CCC(=O)N1CCN(c2ccc(NC(=O)COc3cccc(C)c3C)cc2)CC1 | 53* | i | i | -32 | 2 | 3 | 56*
Cc1ccc(C(=O)NCCNS(=O)(=O)c2ccccc2)cn1 | -10 | i | i | -8 | 2 | 2 | x
CN1Cc2sc(NC(=S)NC(=O)c3ccccc3)c(C#N)c2CC1(C)C | 58* | i | i | 15 | 4 | -3 | 19
O=C(CCNC(=O)Cn1ccc2ccccc2c1=O)NCCc1ccccc1Cl | -6 | i | i | -13 | 0 | -2 | x
COc1ccc(CC2(CO)CCN(S(=O)(=O)c3cccc4cccnc34)CC2)cc1 | 51* | i | i | -36 | 0 | -4 | 42
COc1ccc2[nH]c(=O)c(CN(CCO)S(=O)(=O)c3ccc(C)cc3)cc2c1 | 15 | i | i | -9 | -3 | -7 | x
CCCc1cc(=O)n2[nH]c(-c3cccc(Br)c3)cc2n1 | 8 | i | i | -3 | 2 | 2 | x
CC12CNCC(C)(CN(C(c3ccccc3)c3ccccc3)C1)C2 | 46* | i | i | 5 | 0 | -3 | 13
COC1(NC(=O)c2ccccc2)C(C)=CC(=O)C=C1C | 21 | i | i | 5 | 3 | 3 | x
